Screening data deposited in PubChem BioAssay by The Scripps Research Institute Molecular Screening Center.
ASK1 inh: ASK1 kinase inhibitors, primary screen, biochemical, AlphaScreen. Mitogen-activated protein kinase kinase kinase 5 (Homo sapiens), Q99683. AlphaScreen MKK6 phosphorylation by ASK1, luminescence. inhibition, % at 7.44 µM. 0.99% of 22,000 active. AID 1159602, 2016; in the data active = inhibition above about 35%
ULK1 inh: ULK1 kinase inhibitors, primary screen, biochemical, AlphaScreen. Serine/threonine-protein kinase ULK1 (Homo sapiens), O75385. AlphaScreen Atg13 phosphorylation by ULK1, luminescence. inhibition, % at 5.96 µM. 1.9% of 30,000 active. AID 1259251, 2017; in the data active = inhibition above about 43%
A number is an active result. A selection: hits, their analogues and other compounds. The true share with any hit is near 2.5%.

CCC(C)C(CC)C(N)=O (configuration not stated) was read as ULK1 inh inactive.
Screening O=C1CCCN1CCCNc1nc(Nc2ccncc2)nc2c1ncn2-c1ccsc1 returned ASK1 inh inactive and ULK1 inh inactive.
`COc1cccc(OCc2nc3ccc(-c4ccnc(N)n4)cc3[nH]2)c1` gave ASK1 inh inactive and ULK1 inh 62.1.
For CC(=O)Nc1ccc(Nc2nc(-c3cccc(C(C)=O)c3)nc3c2ncn3C(C)C)cc1 the results were ASK1 inh inactive and ULK1 inh inactive.
COc1ccc(C)cc1NC(=O)Nc1cnn(-c2cccc(C(=O)Nc3cc(OC)c(OC)c(OC)c3)c2)c1 was read as ASK1 inh inactive and ULK1 inh inactive.
`FC(F)(F)c1cccc(CNc2ccnc(Nc3ccccc3)n2)c1` gave ASK1 inh inactive and ULK1 inh inactive.
Screening N#Cc1cc(-c2ccnc(Nc3ccc(N)cc3)n2)ccc1N1CCC(O)CC1 returned ASK1 inh inactive and ULK1 inh 85.
For Cc1ccc(-c2ncn(-c3ccc(Nc4nccc(-c5cc(F)cc(N(C)C)c5)n4)cc3)n2)cn1 the results were ASK1 inh inactive and ULK1 inh inactive.
`OCCCNc1cc(-c2ccccn2)nc(-c2ccccn2)n1` gave ULK1 inh inactive.
O=C1CCCN1CCCNc1ncnc2nc(Nc3ccc(N4CCOCC4)cc3)[nH]c12 was read as ASK1 inh inactive and ULK1 inh inactive.
Screening O=S(=O)(NCc1ccccc1)c1ccc(-c2ncnc3[nH]ccc23)cc1 returned ASK1 inh inactive and ULK1 inh 45.
`CCCNC(=O)c1ccnc(NCCCN2CCCC2=O)c1` gave ASK1 inh inactive and ULK1 inh 60.5.
CC(=O)c1cccc(-c2nc(Nc3ccccc3)c3ncn(C(C)C)c3n2)c1 was read as ASK1 inh inactive and ULK1 inh 46.2.
Screening O=C(Nc1ccc2[nH]ncc2c1)C1COc2ccccc2O1 (configuration not stated) returned ASK1 inh inactive and ULK1 inh inactive.
For Cc1ncn(-c2ccc(Nc3ncc4ccccc4n3)cc2)n1 the results were ASK1 inh inactive and ULK1 inh 44.
Screening COc1cccc(OC)c1C(=O)NC(C)(C)c1ccncc1 returned ULK1 inh inactive.
Screening O=C1CCCN1CCCNc1nc(Nc2ccc(N3CCOCC3)cc2)nc2nc[nH]c12 returned ASK1 inh inactive and ULK1 inh 53.8.
For Oc1ccc(CCNc2nc(Nc3cnccn3)nc3c2ncn3C2CCCCC2)cc1 the results were ASK1 inh inactive and ULK1 inh 44.
For COc1ccc(CCNc2cc(C)nc(-c3cccc(C(C)=O)c3)n2)cc1 the results were ASK1 inh inactive and ULK1 inh inactive.
CN1CCN(C(=O)c2ccc(-c3cc(NC4CC4)nc(N)n3)cc2)CC1 was read as ASK1 inh inactive and ULK1 inh inactive.
For Cc1cc(NCc2cccc(C(F)(F)F)c2)nc(Nc2ccc(C(F)(F)F)cc2)n1 the results were ASK1 inh inactive and ULK1 inh inactive.
`COCCCNc1cc(-c2cncc(Br)c2)nc(-c2ccccc2)n1` gave ULK1 inh inactive.
For Cc1nc2ccc(Nc3nccc(-c4cncc(N5CCOCC5)c4)n3)cc2o1 the results were ASK1 inh inactive and ULK1 inh inactive.
O=c1c(-c2ccc(O)cc2)coc2cc(O)cc(O)c12 was read as ULK1 inh inactive.
Screening Cc1cnc(-c2ccc(N3CCN(C)CC3)cc2)nc1NCc1cccc(C(F)(F)F)c1 returned ASK1 inh inactive and ULK1 inh inactive.
Screening COc1cccc(CNS(=O)(=O)c2ccc(-c3ncnc4[nH]cc(C)c34)cc2)c1 returned ASK1 inh inactive and ULK1 inh 59.
`Cc1nc(C)n(-c2ccc(Nc3nccc(-c4cncc(F)c4)n3)cc2)n1` gave ASK1 inh inactive and ULK1 inh inactive.
Screening O=C(NC1CCN(Cc2ccccc2)CC1)c1cnc(Nc2cnccn2)s1 returned ASK1 inh inactive and ULK1 inh inactive.
For O=C(NCCO)c1cnc(N2CCN(c3ccccn3)CC2)s1 the results were ASK1 inh inactive and ULK1 inh inactive.
For CC(C)n1cnc2c(Nc3ccccc3)nc(Nc3ccc(-n4ccnc4)cc3)nc21 the results were ASK1 inh inactive and ULK1 inh 56.0.
For Cc1cc(NCCCN2CCCC2=O)nc(-c2c(C)noc2C)n1 the results were ASK1 inh inactive and ULK1 inh inactive.
For CNC(=O)c1cc(F)ccc1Nc1cc(Nc2cccc(OC)c2)ncc1C(F)(F)F the results were ASK1 inh inactive and ULK1 inh 83.8.
`Cc1ncc(CSSCc2cnc(C)c(O)c2CO)c(CO)c1O` gave ULK1 inh 47.
Screening CN(C)c1cccc(Nc2cc(C(=O)Nc3ccccc3)c3ccccc3n2)c1 returned ASK1 inh inactive and ULK1 inh inactive.
For Cc1ccccc1OCc1nc2ccc(-c3ccnc(N)n3)cc2[nH]1 the results were ASK1 inh inactive and ULK1 inh 43.5.
`COc1ccc(CCNc2nc(-c3ccc(OC)nc3)nc3c2ncn3C(C)C)cc1` gave ASK1 inh inactive and ULK1 inh inactive.
Oc1c(Cl)cc(Cl)cc1Sc1cc(Cl)cc(Cl)c1O was read as ULK1 inh 84.
Screening c1cc(N2CCOCC2)ccc1Nc1nc(NCCN2CCOCC2)c2ncn(C3CCCCC3)c2n1 returned ASK1 inh inactive and ULK1 inh inactive.
Screening CN(C)CC(=O)Nc1cccc(CNC(=O)Nc2ccc(-c3cn[nH]c3)cc2)c1 returned ASK1 inh inactive and ULK1 inh 96.
For Fc1cc(-c2ccnc(Nc3ccc(N4CCOCC4)cc3)n2)cc(N2CCOCC2)c1 the results were ASK1 inh inactive and ULK1 inh inactive.
CC(C)n1cnc2c(Nc3ccc(N4CCOCC4)cc3)nc(Nc3ccc4ncccc4c3)nc21 was read as ASK1 inh inactive and ULK1 inh inactive.
CC(C)n1cnc2c(Nc3ccccc3)nc(Nc3ccc4ncccc4c3)nc21 was read as ASK1 inh inactive and ULK1 inh 51.7.
Screening CC(=O)c1cccc(-c2cccc(C(=O)NCCOc3ccccc3)c2)c1 returned ASK1 inh inactive and ULK1 inh inactive.
For CC(C)N(CCNc1nc(Nc2cccc(N(C)C)c2)nc2c1ncn2C1CCCCC1)C(C)C the results were ASK1 inh inactive and ULK1 inh inactive.
`N#Cc1cc(-c2ccnc(Nc3ccc(-n4cnc(N5CCOCC5)n4)cc3)n2)ccc1N1CCC(O)CC1` gave ASK1 inh inactive and ULK1 inh 49.2.
Screening O=C(NC1CCC(Nc2ccc3[nH]ncc3c2)CC1)C(O)c1ccc(F)cc1F (configuration not stated) returned ASK1 inh inactive and ULK1 inh inactive.
Cc1cnc(Nc2nccc3ccccc23)nc1NCCN(C(C)C)C(C)C was read as ASK1 inh inactive and ULK1 inh inactive.
For Fc1ccc(Nc2nccc(-c3cncc(N4CCOCC4)c3)n2)cc1 the results were ASK1 inh inactive and ULK1 inh inactive.
`Fc1cnc(Nc2ccc(CN3CCCCC3)cc2)nc1-c1cc(N2CCOCC2)cc(C(F)(F)F)c1` gave ASK1 inh inactive and ULK1 inh inactive.
`O=C(OCC1(COC(=O)c2cccnc2)CCCC(COC(=O)c2cccnc2)(COC(=O)c2cccnc2)C1O)c1cccnc1` gave ULK1 inh 45.
